Screening data as filed in PubChem BioAssay.
Hits are enriched below; roughly 9.4% of the tested compounds scored in any of these assays.
Rab9 promoter act: activates the Rab9 promoter; Huh7 Rab9 promoter-luciferase reporter, luminescence, 24 h; Potency, µM (top dose mostly 9.22 µM), inactives show at the top dose activation, negative = inhibition, actives largely listed as activators; 2.8% of 320,000 active; note: % of control where 0% means no effect; nearly all actives have a fitted effect of over 60% in size
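Luciferase signal after 10 min detection reagent at ambient indicates Rab9 promoter upregulation; stably transfected Huh7 cells were treated 24 h with compound in DMSO at 37 °C, 5% CO2.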
ELG1 repair inh: inhibitors of ELG1-dependent DNA repair in HEK293T cells | AID 504467 | Potency, µM (doses to about 46.1 µM), inactives show at the highest dose activity change, negative = inhibition, usual class: inhibitors | 2.3% of 330,000 active | HEK293T ELG1-luciferase reporter, luminescence, 16 h; DNA damage induced by 5-fluorouridine; note: % is set by controls: 0 for no effect and ±100 for the full control effect; nearly all actives have a fitted effect of over 55% in size
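DMSO vehicle served as the neutral condition. Each well held 2,000 cells given 5-fluorouridine plus compound; after 16 hr at 37 °C/5% CO2, ONE-Glo was added and luciferase measured 30 min later.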
ELG1 genotoxic: genotoxicity induction in ELG1-luciferase HEK293T cells | HEK293T ELG1-luciferase reporter, luminescence, 16 h | Potency, µM (doses to about 46 µM), without a hit: top-dose activity change, positive = activation, hits mostly activators | 1.3% of 330,000 active; note: % of control where 0% means no effect; nearly all actives have a fitted effect of over 60% in size
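DMSO vehicle served as control against compound-treated ELG1-luciferase HEK293T cells; exposure lasted 16 hr at 37 °C and 5% CO2, followed by ONE-Glo luminescence detection after 30 min.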
NPC1 promoter act: activators of NPC1 promoter; Huh7 NPC1 promoter luciferase reporter, 24 h; Potency, µM (doses to about 9.22 µM), for the others: top-dose activation, actives largely listed as activators; 2.4% of 320,000 active; AID 485313; note: % of control where 0% means no effect; nearly all actives have a fitted effect of over 60% in size
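Compounds in DMSO were transferred onto Huh7 NPC1-luciferase reporter cells pre-incubated 2 h; after 24 h at 37 °C, Amplite reagent was dispensed and luminescence recorded 10 min later.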
FLuc modulator: firefly luciferase modulation, counter-screen for miR-21 project; purified FLuc, Km substrates, luminescence inhibition; Potency, µM (titrated, usually from 57.5 µM), for inactives: at the top dose activity change, negative = inhibition, actives largely listed as inhibitors; 6.9% of 360,000 active; P08659;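 note: plate controls were vehicle for no effect and reference inhibitor for full effect; nearly all actives have a fitted effect of over 55% in size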
Target sequence (P08659 whole entry, looked up): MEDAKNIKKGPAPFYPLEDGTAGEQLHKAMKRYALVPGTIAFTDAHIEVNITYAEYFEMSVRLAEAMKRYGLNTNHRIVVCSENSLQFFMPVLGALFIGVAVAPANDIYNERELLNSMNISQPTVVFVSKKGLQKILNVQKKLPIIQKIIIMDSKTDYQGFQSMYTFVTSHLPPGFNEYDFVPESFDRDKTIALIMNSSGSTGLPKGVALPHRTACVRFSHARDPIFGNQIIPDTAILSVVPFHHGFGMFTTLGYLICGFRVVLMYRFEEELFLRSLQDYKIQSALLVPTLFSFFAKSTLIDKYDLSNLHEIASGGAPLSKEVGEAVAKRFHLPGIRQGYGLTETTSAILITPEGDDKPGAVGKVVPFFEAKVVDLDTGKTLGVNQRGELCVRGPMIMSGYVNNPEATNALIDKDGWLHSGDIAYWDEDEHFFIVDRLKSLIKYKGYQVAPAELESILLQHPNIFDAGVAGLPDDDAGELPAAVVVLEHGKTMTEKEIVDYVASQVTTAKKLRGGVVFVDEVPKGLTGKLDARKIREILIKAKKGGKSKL
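Biochemical qHTS of compounds, final roughly 60 µM downward over six points, against 10 nM purified firefly luciferase using Km concentrations of substrates (10 uM D-luciferin, 10 uM ATP) in Tris acetate pH 7.5 buffer; luminescence output.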
SMN2 splice up: enhancers of SMN2 splice variant expression; 2.8% of 210,000 active; AID 1458; HEK293 SMN2-luciferase splicing reporter, luminescence, 30-36 h; Potency, µM (top dose mostly 46.1 µM), without a hit: top-dose activity change, positive = activation, hits mostly activators; note: % of control where 0% means no effect; nearly all actives have a fitted effect of over 55% in size
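HEK293 cells carry an SMN2 minigene-luciferase reporter in which exon 7 inclusion puts luciferase in frame. Cells were seeded at 2000 cells/well, attached for 10-12 hours, then exposed to compounds for 30-36 hours at 37C before ONE-Glo luminescence.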
The depositor's hits bear a star; ? = inconclusive; · = no result given; [ ] = another dose, or the depositor's remark. Calls come from the whole dose curve; as a rule, active = well fitted curve in the direction sought with a large enough effect; inconclusive = small, poorly fitted or top-dose-only effect, or another doubt; inactive = no such curve, though single readings can be large; an effect the other way counts as inactive or inconclusive. Potency is the fitted concentration of half-maximal effect.

SMILES	Rab9 promoter act	ELG1 repair inh	ELG1 genotoxic	NPC1 promoter act	FLuc modulator	SMN2 splice up
COc1ccc(C2c3c(oc4cc(C)cc(C)c4c3=O)C(=O)N2Cc2ccco2)cc1OC (stereo unspecified)	·	·	·	·	-1%	4%
O=C(c1ccc2nc(Cc3ccccc3F)oc2c1)N1CCCC1	1.3µM*	?	10µM*	2.8µM*	9.5µM*	·
CCC(C)c1ccc(NC(=O)N2CCN(C(=O)C3CCCO3)CC2)cc1 (stereo unspecified)	8%	2%	4%	0%	-14%	·
CN(C)C(=S)Nc1cccc(F)c1	-1%	2%	-7%	-1%	0%	·
CC(=O)c1cccc(NC(=O)Cn2c(=O)c(CNc3ccc(C)cc3)cc3cc4c(cc32)OCCO4)c1	·	·	·	·	-7%	·
COc1ccc(CN2CCN(S(=O)(=O)c3ccc(NC(C)=O)cc3)CC2)cc1OC	2%	-23%	-2%	-14%	-2%	-34%
CC1=CC(C)=Nc2ccc(C)cc2N1	9%	?	7.1µM*	8%	15µM*	1%
Cc1ccc(CNc2nc3ccccc3n2C)cc1	0.5µM*	?	?	0.5µM*	2.4µM*	·
Cc1c(C(=O)OCc2ccc(F)cc2)sc2nc3n(c(=O)c12)CCC3	26%	20%	7%	4%	15µM*	·
COc1ccc(C2=NC(C)(C)N(CC(=O)Nc3cccc(C)c3)C2=O)cc1	·	·	·	·	-4%	-19%
COc1ccc(-c2cc(C(=O)NCC3CCCO3)on2)cc1OC (stereo unspecified)	-4%	?	5%	-5%	-9%	·
COc1ccc(OC)c(C2CC(=O)c3c([nH]c(C(=O)OC4CCC(C)CC4)c3C)C2)c1 (stereo unspecified)	·	·	·	·	-1%	2%
Cc1ccc(NC(=O)c2ccc([N+](=O)[O-])o2)cc1C	?	?	18%	-2%	21µM*	-8%
COC(=O)N/N=C/c1cc(N=Nc2ccccc2Cl)ccc1O	?	?	5%	?	6µM*	·
COc1ccc(NC(=O)c2cccs2)cc1	?	?	?	?	15µM*	18µM*
Cc1ccc2c(c1)cc1c(=O)n(CC(=O)NCc3ccco3)nc(C)n12	·	·	·	·	0%	-5%
CCn1c(=O)n(CC)c2cc(N3CCCC3)c(NC(=O)c3cc(Cl)ccc3OC)cc21	-12%	18µM*	-11%	-2%	0%	·
CCCCc1ccc(-c2nc(-c3ccncc3)no2)cc1	0.35µM*	?	23µM*	0.45µM*	1.9µM*	13µM*
Cc1nnc(N2C(=O)c3oc4ccccc4c(=O)c3C2c2ccc(F)cc2)s1 (stereo unspecified)	·	·	·	·	1%	-14%
Cc1cc(C)c(NC(=O)Cc2csc(C)n2)c(Cl)c1	·	·	·	·	-7%	0%
Cc1cc(C)nc(NC(=O)COc2ccc(Cl)cc2)c1	·	·	·	·	·	-5%[9.22 µM]
Fc1ccc(/C=N/c2c(-c3ccc(F)cc3)nc3n2CCS3)cc1	-7%	10%	2%	0%	1%	7%
N#CCCCSc1nnnn1-c1cc(C(F)(F)F)cc(C(F)(F)F)c1	·	·	·	·	·	5%
Cc1cccc(Nc2c3c(nc4nncn24)CCC3)c1C	·	·	·	·	3%	-3%
COc1cccc(NC(=O)Nc2ccc3c(c2)nc(C)n3C)c1	0.71µM*	?	?	0.71µM*	0.95µM*	·
SMILES	Rab9 promoter act	ELG1 repair inh	ELG1 genotoxic	NPC1 promoter act	FLuc modulator	SMN2 splice up
CCCn1nc(NS(=O)(=O)c2cccc3nonc23)c2cc3cc(C)ccc3nc21	8%	?	12%	18%	11µM*	·
N#Cc1c(/N=C/c2cc3ccccc3s2)sc2c1CCC2	1.4µM*	?	?	1.4µM*	?	10µM*
CCCC(=O)Nc1cc(-c2nc3cccnc3s2)ccc1C	·	·	·	·	9.5µM*	·
CCc1cccc(NC(=O)c2cc3c(=O)n(Cc4ccc(OC)cc4)ccc3nc2C)c1	·	·	·	·	-1%	·
Cc1cccc(Oc2sc(C(=O)c3ccccc3)c(N)c2C#N)c1C	5%	?	-6%	-3%	-1%	-17%
COc1cc(NC(=O)COCc2cc(-c3ccc(F)cc3)on2)cc(OC)c1OC	·	·	·	·	-1%	-52%
COc1cccc(NC(=O)c2oc3ccc(S(=O)(=O)N(C)C4CCCCC4)cc3c2C)c1	·	·	·	·	-2%	·
Cc1oc(-c2ccc(C(=O)NCc3ccc(Cl)cc3)cc2)nc1CS(=O)(=O)c1ccccc1	·	·	·	·	-2%	·
O=C(C1CCCO1)N1CCN(C(=S)Nc2ccc(Br)cc2)CC1 (stereo unspecified)	17%	2%	-2%	-1%	4%	·
Cc1cc(NC(=O)CSc2cn(CCNC(=O)c3ccccc3)c3ccccc23)no1	-6%	?	-10%	-1%	19µM*	-22%
O=C(CN1CCCN(Cc2cccc(F)c2)S1(=O)=O)Nc1ccc2c(c1)OCCO2	·	·	·	·	-4%	·
O=c1c(S(=O)(=O)c2ccccc2)cn(Cc2ccccc2)c2cc(N3CCOCC3)c(F)cc12	·	·	·	·	-8%	·
Cc1nc2ccc(NC(=O)c3cccc(C(F)(F)F)c3)cc2o1	-5%	26%	?	5%	-19%	4%
CC(C)C(=O)N1CCN(c2ccc(NC(=O)c3cccs3)cc2)CC1	-2%	?	1%	-3%	-10%	16%
Clc1ccc(-c2cc3ccccc3[nH]2)cc1	4µM*	?	?	?	9.5µM*	18%
COC(=O)CCC(=O)Nc1ccc(N=Nc2ccccc2)cc1	?	?	?	27%	21µM*	?
COc1ccc2c(CNC3CCC(C)CC3)c(C(=O)O)n(Cc3ccc(F)cc3)c2c1 (stereo unspecified)	·	·	·	·	-2%	·
Cc1csc2c(N3CCCCC3)ncnc12	19%	?	10%	?	13µM*	·
O=C(NCc1ccccc1)c1cc2ccccc2oc1=O	-2%	?	?	19%	15µM*	·
Cc1nc2cc(-c3ccc(Cl)cc3)nn2c(NCCN(C)C)c1C	24%	?	?	?	13µM*	·
O=C(COc1ccccc1)NCCSCc1ccccc1Cl	7%	?	17%	20%	27µM*	·
